MIN6 prolif – inducers of MIN6 beta-cell proliferation, primary screen, ATP luminescence, uHTS. 330,000 compounds, 0.29% hits. proliferation, % at 10 µM. MIN6 cells proliferation, ATPlite luminescence, 48 h; cells starved in 0.2% serum; 100% = growth in 10% serum;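 active = compounds whose signal lies at least 3.5 SD above the mean of all wells on their plate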;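 also: 0% = DMSO-treated cells in low-serum medium and 100% = 10% serum control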
NTR1 agonist – agonists of human NTR1, primary screen, imaging, U2OS cells, beta-arrestin-GFP, high content; Neurotensin receptor type 1 (Homo sapiens), P30989; NTR1-U2OS beta-arrestin-GFP spot imaging, agonist mode; activation, % at 20 µM; 330,000 compounds, 0.17% hits; AID 493036, 2011;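 active = activation at or above 40% of the spot to cytoplasm intensity ratio, with at least 20 cells analyzed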;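 also: 0% = DMSO without peptide and 100% = 100 nM NTR1 peptide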
Target sequence (P30989 whole entry, looked up): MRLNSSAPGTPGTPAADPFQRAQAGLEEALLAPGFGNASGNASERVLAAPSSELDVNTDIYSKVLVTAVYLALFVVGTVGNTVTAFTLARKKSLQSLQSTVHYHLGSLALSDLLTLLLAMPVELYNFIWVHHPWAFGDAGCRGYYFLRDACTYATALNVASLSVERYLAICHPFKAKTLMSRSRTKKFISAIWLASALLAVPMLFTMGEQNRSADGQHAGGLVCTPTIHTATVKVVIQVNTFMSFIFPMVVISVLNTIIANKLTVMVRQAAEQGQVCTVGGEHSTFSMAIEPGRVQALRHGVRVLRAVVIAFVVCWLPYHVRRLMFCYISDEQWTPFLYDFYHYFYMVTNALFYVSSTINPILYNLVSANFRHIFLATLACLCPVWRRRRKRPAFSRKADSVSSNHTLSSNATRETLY
Platelet DG rel – inhibitors of platelet dense granule secretion, primary screen, cell-based, MLPCN, human platelets; human platelet-rich plasma, SFLLRN dense granule ATP release, luminescence; 300,000 compounds, 0.22% hits; inhibition, %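 (compounds screened at 7.5 µM in platelet-rich plasma)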;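 active = mean replicate score, as percent of positive control, at or above 50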
GRK2 aptamer HTS – compounds blocking aptamer binding on GRK2 – biochemical, human GRK2, bead flow cytometry, HTS, primary screen. Beta-adrenergic receptor kinase 1 (Homo sapiens), P25098. FAM-aptamer displacement from GRK2. inhibition of aptamer binding, % at 10 µM. 330,000 compounds, 0.59% hits. AID 488847, 2010;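 active = inhibition of aptamer binding above 40%, roughly 3 SD of noise, on plates passing a quality check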;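 also: median bead fluorescence of bound FAM aptamer so fluorescent compounds give negative values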
GRK2 CP1 – GRK2 aptamer-displacing inhibitors, retest, confirmation, biochemical, cherry pick 1, bead flow cytometry. shares compounds with GRK2 aptamer HTS. 2,000 compounds, 4% hits. bead-bound GRK2, FAM-aptamer displacement. aptamer displacement, % at 10 µM;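 active = aptamer displacement above 40%, near three times the noise of non-fluorescent compounds, on plates passing quality checks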;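 also: negative values mostly reflect intrinsic compound fluorescence rather than true enhancement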
Aptamer quench 1 – quenches fluorescent RNA aptamer, GRK2 hit artifact. AID 504521. fluorescence change (kMESF span), kMESF (test concentration not listed). Fluorescent RNA aptamer beads, quenching, flow cytometry; stronger effect = higher value. shares compounds with GRK2 aptamer HTS. 110 tested, under 10 active;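 active = compounds whose bead fluorescence drops by more than 37 kMESF across the dose range, marking them as dye quenchers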
Aptamer quench SP – aptamer fluorescence quenching in GRK2 counter-screen; Carboxyfluorescein RNA aptamer on beads, flow cytometry quenching; stronger effect = lower value; shares compounds with GRK2 aptamer HTS; 2,000 tested, under 10 active; fluorescence response (% of DMSO), % at 10 µM;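 active = compounds that quench the bead-bound fluorescent RNA probe, cutting fluorescence to under half of the solvent control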;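 also: counterscreen run without GRK2 so only probe quenching by compound is measured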
GRK2 confirm 2 – GRK2 aptamer-displacing inhibitors, hit retest, confirmation, biochemical, cherry pick 2, bead flow cytometry | bead-bound GRK2, FAM-aptamer displacement | inhibition of aptamer binding, % at 10 µM | 360 tested, under 10 active | shares compounds with GRK2 aptamer HTS;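 active = inhibition of aptamer binding above 40%, about triple the noise seen with nonglowing compounds, on plates passing quality control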;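 also: negative values mostly come from compounds that fluoresce themselves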
FAM quench SP – aptamer fluorescence quenching in GRK2 counter-screen; shares compounds with GRK2 aptamer HTS; carboxyfluorescein RNA aptamer beads, flow cytometry quenching; stronger effect = lower value; fluorescence response vs DMSO, % at 10 µM; 360 tested, under 10 active; AID 588494;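 active = response vs DMSO under 50%, meaning signal dropped by over half, treated as fluorescence quencher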;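 also: labelled aptamer on streptavidin beads without GRK2 as a quench counter-screen; 100% = bead fluorescence of DMSO wells and lower means quenching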
Active calls of the source: *. Shown are actives, neighbours in structure and some others; about 1.2% of the full set was active somewhere.

Cc1ccccc1-n1c(C)cc(/C=C2/C(=O)NC(=O)N(Cc3ccco3)C2=O)c1C was read as MIN6 prolif -1, NTR1 agonist 1, Platelet DG rel -6 and GRK2 aptamer HTS 3.
Screening O=c1[nH]c(CN2CCNCC2)nc2ccccc12 returned MIN6 prolif 0, NTR1 agonist 2, Platelet DG rel 3, GRK2 aptamer HTS 1, GRK2 confirm 2 inactive and FAM quench SP 101.
For CN(c1ccc(OCC(=O)N2CCN(C/C=C/c3ccccc3)CC2)cc1)S(=O)(=O)c1cccs1 the results were MIN6 prolif -3, NTR1 agonist 2, Platelet DG rel 1 and GRK2 aptamer HTS 0.
O=C1c2cccc3cccc(c23)C(=O)N1/N=C/c1c(O)n(-c2ccccc2)c(=O)[nH]c1=O was read as MIN6 prolif -3, NTR1 agonist 2, Platelet DG rel -6, GRK2 aptamer HTS 62*, GRK2 CP1 8 and Aptamer quench SP 97.
For CCOP(=O)(OCC)C(O)c1ccc(OC)cc1 (stereo not drawn) the results were MIN6 prolif 1, NTR1 agonist 0, Platelet DG rel -14 and GRK2 aptamer HTS 2.
O=C1NC(=O)N(Cc2ccco2)C(=O)/C1=C/C=C/c1ccco1 was read as MIN6 prolif -2, NTR1 agonist 5, Platelet DG rel 1, GRK2 aptamer HTS 0, GRK2 CP1 20 and Aptamer quench SP 95.
For COc1ccccc1[As](=O)(O)CC(O)COc1ccc(Cl)cc1Cl (stereo not drawn) the results were MIN6 prolif 1, NTR1 agonist 0, Platelet DG rel -8 and GRK2 aptamer HTS 1.
COc1ccc(CN2CCNCC2)c(OC)c1OC was read as MIN6 prolif 0, NTR1 agonist -1, Platelet DG rel -8, GRK2 aptamer HTS 0, GRK2 CP1 -4 and Aptamer quench SP 101.
Cc1ccc(N2C(=O)NC(=O)/C(=C\C=C\c3ccco3)C2=O)cc1C was read as Platelet DG rel 1 and GRK2 aptamer HTS 7.
CC1(O)CCN2C(=O)CCc3cccc1c32 (stereo not drawn) was read as MIN6 prolif -4, NTR1 agonist -1, GRK2 aptamer HTS 41*, GRK2 CP1 -4 and Aptamer quench SP 103.
`Cc1ccccc1OP(N)(=O)Oc1ccccc1C` gave MIN6 prolif 1, NTR1 agonist 1, Platelet DG rel -2, GRK2 aptamer HTS 52*, GRK2 CP1 -1 and Aptamer quench SP 100.
For COc1ccccc1-n1c(-c2ccccc2)nc2ccccc2c1=O the results were MIN6 prolif 3, NTR1 agonist 0 and Platelet DG rel -9.
CCc1ccc(N2C(=O)NC(=O)/C(=C\c3cc(C)n(-c4cc(C(=O)O)cc(C(=O)O)c4)c3C)C2=O)cc1 was read as MIN6 prolif -3, NTR1 agonist 0, Platelet DG rel -3, GRK2 aptamer HTS 58*, GRK2 CP1 6 and Aptamer quench SP 89.
`Cc1nc2c(=O)n(C)c(=O)nc-2n(C)n1` gave MIN6 prolif -4, NTR1 agonist 0, Platelet DG rel 40, GRK2 aptamer HTS 41*, GRK2 CP1 63*, Aptamer quench 1 7.6 and Aptamer quench SP 92.
`CCN1C[C@]2(C)CC[C@H](O)[C@]34C1[C@H](C[C@H]23)[C@@]1(O)C[C@H](OC)[C@H]2C[C@@H]4[C@@H]1C2O` (stereo partly drawn) gave MIN6 prolif 1, NTR1 agonist -2 and GRK2 aptamer HTS 4.
For Cn1cccc1/C=C1\C(=O)NC(=O)N(Cc2ccco2)C1=O the results were Platelet DG rel -6.
For CCOC(=O)C1CCN(/C=C2/C(=O)NC(=O)N(Cc3ccco3)C2=O)CC1 the results were MIN6 prolif 0, NTR1 agonist 0, Platelet DG rel -7, GRK2 aptamer HTS 82*, GRK2 CP1 35 and Aptamer quench SP 98.
For CC(C)CNc1c2c(nc3ccccc13)CCC2 the results were MIN6 prolif -2, NTR1 agonist 4, Platelet DG rel 2, GRK2 aptamer HTS 0, GRK2 confirm 2 11 and FAM quench SP 101.
CN1CCN(Cc2nc3ccccc3c(=O)[nH]2)CC1 was read as MIN6 prolif 1, NTR1 agonist 5, Platelet DG rel 11 and GRK2 aptamer HTS 1.
Cc1ccc(OCCn2cccc2/C=C2/C(=O)NC(=O)N(Cc3ccco3)C2=O)cc1 was read as MIN6 prolif -3, NTR1 agonist 12, Platelet DG rel -3, GRK2 aptamer HTS 2, GRK2 CP1 4 and Aptamer quench SP 94.
For O=c1c2ccccc2nc(/C=C/c2ccccc2O)n1-c1ccccc1O the results were MIN6 prolif -4, NTR1 agonist -1, Platelet DG rel 5 and GRK2 aptamer HTS 0.
Screening Cc1ccc(N2C(=O)NC(=O)/C(=C\c3cc(C)n(-c4ccc(C(=O)O)cc4)c3C)C2=O)cc1 returned MIN6 prolif -4, NTR1 agonist 1, Platelet DG rel -2 and GRK2 aptamer HTS 18.
For O=c1c2ccccc2nc(/C=C\c2ccccc2[N+](=O)[O-])n1-c1ccccc1O the results were MIN6 prolif -4, NTR1 agonist 4, Platelet DG rel 6, GRK2 aptamer HTS 45*, GRK2 CP1 -3 and Aptamer quench SP 116.
`CCNC(=O)[C@H]1O[C@@H](n2cnc3c(N)ncnc32)[C@H](O)[C@@H]1O` gave MIN6 prolif -2, NTR1 agonist 5, Platelet DG rel 84*, GRK2 aptamer HTS 30, GRK2 CP1 0 and Aptamer quench SP 101.
COC(=O)C1=C(c2cccc(OCc3ccccc3)c2)C[C@@H]2CC[C@H]1N2C(=O)NCCc1ccc(F)cc1 was read as MIN6 prolif -7, NTR1 agonist 2, GRK2 aptamer HTS 98*, GRK2 CP1 1 and Aptamer quench SP 104.
